In the library only some 7.4% were active in any assay of this set; here they are far more common.
p53 reactivator – re-activators of mutant p53. H1299 p53-A138V BP100-luciferase reporter, luminescence, 24 h. Potency, µM (doses to about 92.2 µM), inactives show at the highest dose activity change, positive = activation, usual class: activators. 0.063% of 320,000 active; note: % of control where 0% means no effect; nearly all actives have a fitted effect of over 45% in size
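p53-null H1299 cells stably carrying temperature-sensitive p53-A138V and a BP100-luciferase reporter were pinned with compounds (4-point, 1:5 series) and held 24 hrs at 37 deg C. Luminescence was read 10 min after detection reagent.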
ELG1 genotoxic – genotoxicity induction in ELG1-luciferase HEK293T cells. HEK293T ELG1-luciferase reporter, luminescence, 16 h. Potency, µM (doses to about 46 µM), for inactives: at the top dose activity change, positive = activation, actives largely listed as activators. 1.3% of 330,000 active. AID 504466; note: % of control where 0% means no effect; nearly all actives have a fitted effect of over 60% in size
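Quantitative HTS format in 1536-well plates. HEK293T ELG1-luciferase reporter cells receive test compound and are incubated 16 hr at 37 °C, 5% CO2; ONE-Glo added, 30 min room temperature, then luminescence read.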
NPC1 prom act – activates the NPC1 promoter; Huh7 NPC1 promoter luciferase reporter, 24 h; AID 485313; 2.4% of 320,000 active; Potency, µM (doses to about 9.22 µM), for inactives: top-dose activation, actives largely listed as activators; note: % of control where 0% means no effect; nearly all actives have a fitted effect of over 60% in size
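Cells: Huh7 expressing luciferase under the NPC1 promoter, 1500/well. Seeded 2 h, compound added, incubated 24 h at 37 °C. Luciferase reagent, 10 min ambient, then luminescence.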
Rab9 promoter act – Rab9 promoter activation; Huh7 Rab9 promoter-luciferase reporter, luminescence, 24 h; Potency, µM (titrated, usually from 9.22 µM), without a hit: top-dose activation, negative = inhibition, actives largely listed as activators; 2.8% of 320,000 active; AID 485297; note: % of control where 0% means no effect; nearly all actives have a fitted effect of over 60% in size
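Huh7 cells stably carrying a Rab9 promoter-luciferase reporter, 1500 cells per well in OP-MEM I with 10% FBS, treated with compound 24 hours at 37C. Luciferase activity read by luminescence after 10 minutes with Amplite reagent.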
SMN2 splice up – SMN2 splice variant enhancement | HEK293 SMN2-luciferase splicing reporter, luminescence, 30-36 h | Potency, µM (titrated, usually from 46.1 µM), for the others: at the top dose activity change, positive = activation, most hits filed as activators | 2.8% of 210,000 active; note: % of control where 0% means no effect; nearly all actives have a fitted effect of over 55% in size
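HEK293 cells carry an SMN2 minigene-luciferase reporter in which exon 7 inclusion puts luciferase in frame. Cells were seeded at 2000 cells/well, attached for 10-12 hours, then exposed to compounds for 30-36 hours at 37C before ONE-Glo luminescence.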
FLuc counter – inhibits or activates purified firefly luciferase, miR-21 counter-screen; P08659; purified FLuc, Km substrates, luminescence inhibition; Potency, µM (highest dose often 57.5 µM), inactives show top-dose activity change, negative = inhibition, hits mostly inhibitors; 6.9% of 360,000 active;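 note: plate controls were vehicle for no effect and reference inhibitor for full effect; nearly all actives have a fitted effect of over 55% in size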
Target sequence (P08659 whole entry, looked up): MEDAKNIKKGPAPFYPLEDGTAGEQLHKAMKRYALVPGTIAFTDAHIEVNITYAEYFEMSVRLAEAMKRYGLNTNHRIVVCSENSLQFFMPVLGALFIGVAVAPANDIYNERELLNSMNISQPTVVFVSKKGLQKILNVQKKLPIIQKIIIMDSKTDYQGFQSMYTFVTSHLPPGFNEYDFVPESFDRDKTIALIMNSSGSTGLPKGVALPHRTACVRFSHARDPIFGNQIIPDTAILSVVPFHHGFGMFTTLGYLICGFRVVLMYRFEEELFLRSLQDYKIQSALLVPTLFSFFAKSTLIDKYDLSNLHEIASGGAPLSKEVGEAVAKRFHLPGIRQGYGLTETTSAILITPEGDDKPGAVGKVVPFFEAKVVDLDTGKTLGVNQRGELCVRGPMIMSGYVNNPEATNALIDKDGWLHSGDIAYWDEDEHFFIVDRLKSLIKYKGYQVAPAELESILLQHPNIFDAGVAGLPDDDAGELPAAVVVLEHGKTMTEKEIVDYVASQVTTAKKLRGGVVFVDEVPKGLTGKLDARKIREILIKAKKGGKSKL
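Purified P. pyralis luciferase, 10 nM final, with Km-level 10 uM D-luciferin and 10 uM ATP in 50 mM Tris acetate pH 7.5, 10 mM Mg acetate, 0.01% Tween-20, 0.05% BSA; 6-point qHTS titration about 60 µM downward; luminescence read.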
Starred values were filed as active, the others as inactive; [ ] = remark or other dose. Calls come from the whole dose curve; as a rule, active = well fitted curve in the direction sought with a large enough effect; inconclusive = small, poorly fitted or top-dose-only effect, or another doubt; inactive = no such curve, though single readings can be large; an effect the other way counts as inactive or inconclusive. Potency is the fitted concentration of half-maximal effect.

Screening Cc1nc2c3cnn(-c4ccc(C)c(C)c4)c3ncn2n1 returned p53 reactivator inconclusive, ELG1 genotoxic inconclusive, NPC1 prom act 2µM*, Rab9 promoter act 2µM*, SMN2 splice up 11.2µM* and FLuc counter 6.75µM*.
For COc1cc2ccccc2cc1C(=O)Nc1cc(C)ccn1 the results were p53 reactivator -3.1%, ELG1 genotoxic inconclusive, NPC1 prom act inconclusive, Rab9 promoter act 3.16µM* and FLuc counter 12µM*.
Screening CCOc1ccc(NC(=O)CC2C(=O)N(c3ccccc3)C(=O)N2Cc2cccc(OC)c2)cc1 (centres undefined) returned FLuc counter -17.9%.
Screening Cc1cc(Cl)ccc1OCC(=O)N1CCN(c2ncccn2)CC1 returned p53 reactivator -6.1%, ELG1 genotoxic -2.6%, NPC1 prom act 1.7%, Rab9 promoter act -10.4%, SMN2 splice up -17.6% and FLuc counter -1.1%.
`C/C(=N\NC(=O)c1sccc1C)c1cccnc1` gave p53 reactivator inconclusive, ELG1 genotoxic inconclusive, NPC1 prom act inconclusive, Rab9 promoter act inconclusive and FLuc counter 13.5µM*.
Cc1ccc(CNC(=O)c2cc(S(=O)(=O)N3CCCCC3)cn2C)cc1 was read as FLuc counter -4.7%.
Cc1cc(C)n2ncc(/C(N)=N/OC(=O)Nc3ccccc3)c2n1 was read as p53 reactivator 17.1%, ELG1 genotoxic -8.5%, NPC1 prom act -1.3%, Rab9 promoter act -0.3% and FLuc counter 26.9µM*.
`CCCNC(=O)CCn1cc(-c2ccc(OC)cc2)nc1-c1ccncc1` gave ELG1 genotoxic 6.1%, NPC1 prom act 2.7%, Rab9 promoter act -0.7% and FLuc counter 4.5%.
`O=C(NCc1cccs1)c1noc2c1CCCCC2` gave p53 reactivator inconclusive, ELG1 genotoxic 18.4µM*, NPC1 prom act inconclusive, Rab9 promoter act inconclusive, SMN2 splice up 28.7% and FLuc counter inconclusive.
CC(C)CCN(C(=O)c1csnn1)C(C(=O)NC1CCCC1)c1ccc(F)cc1 (centres undefined) was read as p53 reactivator 1.2%, ELG1 genotoxic 0.6%, NPC1 prom act 6.9%, Rab9 promoter act -2.6% and FLuc counter 19µM*.
For Cc1ccc(C)c(OCC(=O)Nc2ccc3c(c2)OCO3)c1C the results were p53 reactivator -19.1%, ELG1 genotoxic 1.0%, NPC1 prom act -2.2%, Rab9 promoter act 0.1%, SMN2 splice up inconclusive and FLuc counter inconclusive.
O=C(COCc1cc(-c2cccs2)on1)N1CCN(c2ccc(F)cc2)CC1 was read as FLuc counter 4.4%.
Screening Cc1cc(C)c(C(=O)COC(=O)c2cccnc2Cl)c(C)c1 returned p53 reactivator 0.3%, ELG1 genotoxic -0.8%, NPC1 prom act -2.2%, Rab9 promoter act -0.3%, SMN2 splice up -0.3% and FLuc counter 16.9µM*.
`COC(=O)c1c(NC(=O)Cc2ccc(OC)c(S(=O)(=O)N3CCOCC3)c2)sc(C)c1C` gave p53 reactivator -7.7%, ELG1 genotoxic -8.3%, NPC1 prom act -3.0%, Rab9 promoter act -3.6% and FLuc counter 2.5%.
`Cn1/c(=N/N=C/c2ccc(Cl)c([N+](=O)[O-])c2)sc2ccccc21` gave p53 reactivator 1.9%, ELG1 genotoxic 0.4%, NPC1 prom act inconclusive, Rab9 promoter act 13.0%, SMN2 splice up 13.7% and FLuc counter inconclusive.
Screening COc1ccc(/C=C2/SC(=O)NC2=O)cc1 returned p53 reactivator 12.0%, ELG1 genotoxic inconclusive, NPC1 prom act inconclusive, Rab9 promoter act 3.16µM* and FLuc counter 4.26µM*.
COc1ccc(CNC(=O)c2ccc(-c3ccccc3)cc2)cc1OC was read as p53 reactivator -3.0%, ELG1 genotoxic 2.2%, NPC1 prom act -3.6%, Rab9 promoter act -0.3%, SMN2 splice up -32.2% and FLuc counter 2.0%.
For COc1ccc(NC(=O)c2ccccc2NC(=O)c2ccccc2)cc1 the results were p53 reactivator 4.3%, ELG1 genotoxic 5.5%, NPC1 prom act 16.1%, Rab9 promoter act 7.7% and FLuc counter inconclusive.
For Cc1ccn(CC(=O)NC2CC(C)(C)Cc3c2cnn3-c2ccc(F)cc2)n1 (centres undefined) the results were p53 reactivator -4.5%, ELG1 genotoxic -1.3%, NPC1 prom act -2.2%, Rab9 promoter act 3.7% and FLuc counter 1.1%.
`Cc1cc(C)c(/C=C/c2onc(C)c2S(=O)(=O)N2CCC(C(=O)Nc3ccc(Cl)c(C(F)(F)F)c3)CC2)c(C)c1` gave FLuc counter 0.8%.
For Cc1c(C(=O)N(C)c2ccccc2)sc2nc(-c3ccc(F)cc3)cn12 the results were FLuc counter 16.9µM*.
COc1cc(CN(C(=O)c2cccs2)C2CCS(=O)(=O)C2)cc(OC)c1OC (centres undefined) was read as p53 reactivator 0.2%, ELG1 genotoxic 1.6%, NPC1 prom act 0.8%, Rab9 promoter act -1.9% and FLuc counter 8.9%.
`Cc1ccc(C(=O)OCC(=O)c2cc(C)n(CC3CCCO3)c2C)cc1` (centres undefined) gave p53 reactivator 22.0%, ELG1 genotoxic inconclusive, NPC1 prom act 2.24µM*, Rab9 promoter act 2.24µM*, SMN2 splice up -1.7% and FLuc counter 4.26µM*.
`CC1CCC(NC(=O)c2ccc3c(c2)OCO3)CC1` (centres undefined) gave p53 reactivator 13.2%, ELG1 genotoxic 0.461µM*, NPC1 prom act 0.316µM*, Rab9 promoter act 0.447µM* and FLuc counter 2.69µM*.
Screening O=C(COc1ccccc1)n1nc(-c2ccc(Cl)cc2)nc1NCc1ccco1 returned p53 reactivator inconclusive, ELG1 genotoxic 20.6µM*, NPC1 prom act 28.8%, Rab9 promoter act inconclusive, SMN2 splice up 15.8µM* and FLuc counter inconclusive.
Clc1ccc(Cn2ccc(-c3ccc4c(c3)OCO4)n2)cc1Cl was read as p53 reactivator -1.2%, ELG1 genotoxic 0.0%, NPC1 prom act 4.5%, Rab9 promoter act -3.6%, SMN2 splice up -19.8% and FLuc counter -22.9%.
COc1ccc(-n2c(=O)c3c(c4cc(OC)ccc4n3C)n(Cc3ccc(F)cc3Cl)c2=O)cc1 was read as FLuc counter -2.9%.
Screening CN1CCN(c2nc(-c3ccc(Cl)s3)cs2)CC1 returned p53 reactivator 10.7%, ELG1 genotoxic 15.0%, NPC1 prom act 12.5%, Rab9 promoter act inconclusive, SMN2 splice up 10.7% and FLuc counter 16.9µM*.
CC(C)C[C@@H](CC(=O)N[C@@H](CCC(=O)O)CC(=O)O)NC(=O)[C@@H]1CNCC[C@H]1NC(=O)C[C@H](CCCN)NC(=O)C[C@H](Cc1c[nH]c2ccccc12)NC(=O)[C@@H]1CNCC[C@H]1N was read as SMN2 splice up 10.1%.
`COc1cc(OC)cc(C(=O)Nc2cc(-c3nc4ccccc4s3)ccc2OC)c1` gave SMN2 splice up 1.7% and FLuc counter inconclusive.

Source: PubChem BioAssay (National Center for Advancing Translational Sciences (NCATS))
